Screens as filed in PubChem.
TSHR ag = agonists of human thyroid stimulating hormone receptor. P16473. HEK293-CNG-TSHR cells (CNG channel as cAMP sensor), membrane potential dye, cAMP. Potency, µM (titrated, usually from 57.1 µM), inactives show at the top dose activation, actives largely listed as activators. 0.48% of 73,000 active; active = well fitted activation curve with a large enough effect in the main read-out, with a control signal flat, not every such curve was filed as active; inconclusive = small, poorly fitted or top-dose-only effect, or a change in a side signal; inactive = no such curve, though single readings can be large or run the other way; % of control where 0% means no effect;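 note: the control signal comes from parental cells without the receptor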
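HEK 293 cells stably expressing TSHR and a modified CNG channel, with CNG-only parental cells as counterscreen, were preloaded 60 min at room temperature with membrane potential dye containing 100 uM RO 20-1724. Compound exposure was 30 min, and depolarization was read as fluorescence at 590 nm.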
USP2a inh = inhibitors of human ubiquitin-specific protease USP2a; USP2a enzymatic assay, qHTS inhibition; AID 927; 0.1% of 60,000 active; Potency, µM (top dose mostly 38.3 µM), for inactives: top-dose activity change, negative = inhibition, hits mostly inhibitors; note: nearly all actives have a fitted effect of over 60% in size
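20 nM USP2 core + cpd, 30 min RT; add 20 nM Ub-PLA2/20 uM NBD C6-HPC; read Ex460/Em535 at 0 h and 2.5 h. Normalized to NEM; qHTS curve fit/classification.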
HEK293 cAMP ctrl = counter-screen for TSHR agonists: cAMP increase in parental HEK293; parental HEK293 CNG cAMP sensor, membrane potential fluorescence; Potency, µM (titrated, usually from 57.1 µM), without a hit: at the highest dose activation, actives largely listed as activators; 2.5% of 73,000 active; note: % of control where 0% means no effect; nearly all actives have a fitted effect of over 55% in size
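Parental HEK 293 cells stably expressing a cAMP-gated CNG channel were loaded with membrane potential dye containing 100 uM RO 20-1724 for 60 min. Compound added for 30 min; depolarization read as fluorescence intensity at 590 nm.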
Caspase-7 inhib = caspase-7 (human) inhibition, allosteric or competitive. 0.02% of 75,000 active. recombinant caspase-7, Ac-DEVD-AFC fluorescence rate. AID 889. Potency, µM (top dose mostly 57.5 µM), without a hit: top-dose activity change, negative = inhibition, actives largely listed as inhibitors. P55210; active = well fitted inhibition curve with a large enough effect in the main read-out, with a control signal flat, not every such curve was filed as active; inconclusive = small, poorly fitted or top-dose-only effect, or a change in a side signal; note: % of control where 0% means no effect
Caspase-1 inhib = blocks human caspase-1 allosterically or competitively | P29466 | Caspase-1 enzyme, Ac-WEHD-AFC fluorogenic rate | Potency, µM (highest dose often 57.5 µM), without a hit: top-dose activity change, negative = inhibition, hits mostly inhibitors | 0.03% of 75,000 active | AID 900;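 note: plate controls were vehicle for no effect and no substrate for full effect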
CRE Fsk mod = CRE-bla signaling modulation under forskolin stimulation | CHO CRE-bla reporter (cAMP response element driving beta-lactamase), forskolin EC10, beta-lactamase ratio | Potency, µM (highest dose often 38.2 µM), for the others: top-dose activity change, negative = inhibition, usual class: activators | 2.5% of 71,000 active | AID 662; active = well fitted activation curve with a large enough effect in the signal ratio, with a control signal flat, not every such curve was filed as active; inconclusive = small, poorly fitted or top-dose-only effect, or effect the other way, or a change in a side signal; the % refers to the signal ratio; note: % of control where 0% means no effect
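Forskolin analogue NKH 477 at EC10 stimulated CRE-driven beta-lactamase in CHO cells alongside compound dilution series. Beta-lactamase was measured with CCF4, excitation 405 nm, emission ratio 460/530 nm.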
Active calls of the source: *; ? = inconclusive; / = no result given; [ ] = dose if it differs, or a comment. This is a sample that favours compounds with a hit; in the whole collection about 5% have one here. Unless noted, calls come from the whole dose curve; as a rule, active = well fitted curve in the direction sought with a large enough effect; inconclusive = small, poorly fitted or top-dose-only effect, or another doubt; inactive = no such curve, though single readings can be large; an effect the other way counts as inactive or inconclusive. Potency is the fitted concentration of half-maximal effect.

SMILES	TSHR ag	USP2a inh	HEK293 cAMP ctrl	Caspase-7 inhib	Caspase-1 inhib	CRE Fsk mod
CCCNC(=O)OC[C@@H]1O[C@H](CCO/N=C(\C)CCN2CCc3nc(-c4ccccc4)c(-c4ccccc4)cc3C2)C=C[C@@H]1Oc1ccc(OC)cc1	-5%[11.4 µM]	/	2%[11.4 µM]	-1%[11.5 µM]	2%[11.5 µM]	/
CC(C)CCNC(=O)c1cnn2c(C(F)(F)F)cc(-c3ccco3)nc12	0%	25%	29%	?	/	5µM*
CC1(C)Cc2c(sc3nc(NCCN4CCOCC4)n4ncnc4c23)CO1	14%	10%	-10%	-1%	-1%	4µM*
O=C(NCCN1CCOCC1)c1cc(-c2ccc(O)cc2)on1	-2%	/	4%	-1%	-1%	5%
O=c1c2[nH]c3ccc(Br)cc3c2ncn1CCCn1ccnc1	-15%	2%	-12%	-2%	-2%	10µM*
Cc1ccc(OCCn2c(C)c(/C=N/n3cnnc3)c3ccccc32)cc1	13%	2%	12%	-1%	1%	1.6µM*
Cc1cccn2c(=O)c3cc(C(=O)NCCCN4CCOCC4)n(C)c3nc12	2%[11.4 µM]	/	2%	-10%	-7%	18%
COC(=O)[C@@]1(Cc2ccc(OC)cc2)[C@H]2c3cc(C(=O)N(C)C)n(Cc4ccccc4)c3C[C@H]2CN1C(=O)c1ccccc1	?	/	13µM*	-5%	-6%	-2%
CC(C)Oc1ccc(CSc2nnc3n(C)c(=O)c4c5c(sc4n23)CCCC5)cc1	?	0%	16µM*	-2%	1%	2%
CCCCOc1ncnc2c1[nH]c1ccc(F)cc12	?	-7%	?	0%	0%	1µM*
c1cncc(-c2nc(N3CCCCCC3)c3ccccc3n2)c1	?	?	25µM*	-7%	-9%	?
Cn1c(=O)c2cn3c(c2n(C)c1=O)C(c1ccccc1)CC(c1ccccc1)=N3 (stereo unspecified)	?	9%	?	-1%	-2%	-11%
CCc1c(O)c2c(c(O)c1C(C)=O)C(=O)c1c(cc(O)c(C(=O)O)c1C(=O)O)C2=O	-4%[11.4 µM]	/	1%[11.4 µM]	-6%[11.5 µM]	-1%[11.5 µM]	0%[7.6 µM]
CCOc1ccc2[nH]c(=O)c(C(c3nnnn3Cc3ccco3)N3CCC(C)CC3)cc2c1 (stereo unspecified)	?	244%	32µM*	-24%	-16%	-13%
N#Cc1c(N)nc2c(c1-c1ccco1)CCCCC2	2%	-10%	14%	-6%	-4%	?
CCOc1ccc(OCC)c(NC(=O)C2COc3ccccc3O2)c1 (stereo unspecified)	?	-7%	32µM*	0%	-3%	28%
CCCCCCC(=O)N1CCC(c2nc3c(nnn3Cc3ccccc3Cl)c(=O)[nH]2)CC1	?	/	?	13µM*	-4%	?
CO[C@H]1COC(=O)[C@H](C)COC(=O)[C@@H](OCc2ccccc2)/C=C\[C@@H]1C	6%[11.4 µM]	/	2%[11.4 µM]	-1%[11.5 µM]	0%[11.5 µM]	/
CCOC(=O)C(C)Oc1cccc2c(=O)n(CC(=O)NCc3ccc4c(c3)OCO4)ccc12 (stereo unspecified)	-7%	/	9%	3%	-1%	?
Cn1c(=O)c2c(nc(CN3CCc4ccccc4C3)n2CCc2ccccc2)n(C)c1=O	?	4%	5µM*	-1%	2%	3%
COc1ccc(-n2nc(C(=O)Nc3ccc4c(c3)OCO4)c3ccccc3c2=O)c(OC)c1	?	23%	?	-2%	1%	?
COc1ccc(OC)c(NC(=O)CSc2nnc(CCCO)n2-c2ccccc2)c1	5%	0%	1%	1%	0%	?
CCCN1Cc2cccc(C(=O)Nc3ccc4c(c3)OCCO4)c2C1=O	3%	/	-3%	-5%	-2%	13µM*
c1ccc(N(c2ccccc2)c2nc(-n3ccnc3)nc(-n3ccnc3)n2)cc1	?	10%	25µM*	-6%	-3%	18%
O=[N+]([O-])/C=C\c1cc2ccccc2[nH]1	-4%[11.4 µM]	/	16%[11.4 µM]	1%[11.5 µM]	-1%[11.5 µM]	-3%[7.6 µM]
SMILES	TSHR ag	USP2a inh	HEK293 cAMP ctrl	Caspase-7 inhib	Caspase-1 inhib	CRE Fsk mod
CCCn1cnc2c(SCC(=O)O)nc(N)nc21	7%[11.4 µM]	/	4%[11.4 µM]	2%[11.5 µM]	-5%[11.5 µM]	-1%[7.6 µM]
C[N+]1(C)CCc2cc(O)c(O)cc2[C@H]1Cc1ccc(O)c(O)c1	0%[11.4 µM]	/	-3%[11.4 µM]	-8%[11.5 µM]	-2%[11.5 µM]	2%[7.6 µM]
CCOc1cc2c(cc1OCC)C(c1cc(OC)c(O)c(OC)c1)NCC2 (stereo unspecified)	0%[11.4 µM]	11%	5%	-25%	?	10µM*
COC(=O)c1ccc(Oc2ccc3nnc(C)n3n2)cc1	-2%	3%	15%	2%	1%	10%
Nc1ccccc1S[C@@H](C[N+](=O)[O-])c1ccc2c(c1)OCO2	3%[11.4 µM]	/	-2%[11.4 µM]	-2%[11.5 µM]	-1%[11.5 µM]	-4%[7.6 µM]
N#CCSc1nc2scc(-c3cccs3)c2c(=O)n1CCc1ccccc1	12%	57%	6%	-6%	-4%	2.5µM*
Cn1c(C(=O)N2CCCC(C(=O)NCc3cccs3)C2)cc2sccc21 (stereo unspecified)	25µM*	17%	4%	0%	1%	-4%
CN1C[C@@H](O)[C@@H](O)[C@@H](O)[C@@H]1CO	-3%	/	-5%	/	/	0%
COc1cc(-c2nn3c(Cc4ccccc4)nnc3s2)cc(OC)c1OC	/	34%	12%	-1%	0%	0.79µM*
Cc1ccc(S(=O)(=O)N=Nc2c(O)[nH]c3cc(O)c(C(=O)O)cc23)cc1	6%[11.4 µM]	/	5%[11.4 µM]	-2%[11.5 µM]	-1%[11.5 µM]	8%[7.6 µM]
COc1ccc(CCC(=O)c2c(O)cc(O[C@@H]3O[C@H](CO)[C@@H](O)[C@H](O)[C@H]3O[C@@H]3O[C@@H](C)[C@H](O)[C@@H](O)[C@H]3O)cc2O)cc1O	?	/	?	1%	2%	-4%
COc1ccc(-n2c(C)nc3c(cnn3-c3ccc(C)c(C)c3)c2=O)cc1	13%	/	-1%	-4%	-2%	7%
COc1cc(/C=C/C(=O)/C=C(O)/C=C/c2ccc(O)c(OC)c2)ccc1O	/	10µM*	/	-25%	?	/
CCOC(=O)c1cn(-c2ccccc2)nc1-c1cccnc1	6%	/	-2%[11.4 µM]	-2%	-1%	/
CCCCCCCCCCCC(CC1OC(=O)C1CCCCCC)OC(=O)C(CC(C)C)NC=O (stereo unspecified)	/	10µM*	/	1%	1%	/
CCCc1nc2ccccc2n2cc3c(=O)n(C)c(=O)n(C)c3c12	4%	-5%	4%	-2%	2%	5µM*
CCOC(=O)CSc1ccc2nnc(-c3cccs3)n2n1	?	/	?	-3%	-3%	4µM*
CCc1ccccc1NC(=O)c1cc2sccc2n1C	?	/	32µM*	-4%	-3%	3%
CCc1nc(OCCN(CC)CC)c2oc3ccccc3c2n1	13%	5%	15%	-1%	0%	?
